Assay [1] is described as follows: NCI Yeast Anticancer Drug Screen. Data for the rad50 strain (AID 155).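 Also: 0% = growth of vehicle-only cultures of the same strain.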 The note with it: S. cerevisiae rad50 strain growth inhibition, hits give high values. In a few lines: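 A DNA repair-deficient yeast mutant serves as the test organism; compound-induced growth inhibition is calculated against vehicle-treated cells.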
Assay [2] is described as follows: NCI Yeast Anticancer Drug Screen. Data for the mec2-1 strain (AID 157). The settings on record: S. cerevisiae mec2-1 strain, hits give high values. An outline of the steps: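 Cells of the genetically defined mec2-1 yeast strain are incubated with test compound. Inhibition of growth is calculated against vehicle-treated controls.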
Assay [3] in a line: NCI Yeast Anticancer Drug Screen. Data for the sgs1 mgt1 strain (AID 161).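 Also: 0% = growth of cultures given vehicle only.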 The settings on record: S. cerevisiae sgs1 mgt1 strain, hits give high values. An outline of the steps: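 Mutant yeast exposed to compound; growth scored against vehicle-only wells.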
A short description of assay [4]: NCI Yeast Anticancer Drug Screen. Data for the cln2 rad14 strain (AID 165).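 Also: 0% = growth equal to vehicle treated cultures.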 The settings on record: S. cerevisiae cln2 rad14 strain, hits give high values. In a few lines: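 The screen exposed genetically defined yeast (cln2 rad14) to test compounds and scored growth inhibition relative to vehicle-treated controls.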
Assay [5] can be described thus: NCI Yeast Anticancer Drug Screen. Data for the bub3 strain (AID 167). The settings on record: S. cerevisiae bub3 mutant strain, hits give high values. In a few lines:
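Inhibition values come from growth of compound-treated mutant yeast normalised to vehicle-treated controls.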

Assay [6] can be described thus: NCI Yeast Anticancer Drug Screen. Data for the mlh1 rad18 strain (AID 175). The note with it: S. cerevisiae mlh1 rad18 strain growth inhibition, hits give high values. In a few lines:
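Compound-treated yeast growth, normalised to vehicle controls. Strain bears defined DNA repair mutations.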

The mark [7] stands for this setting: at 5.0 µM (retest, dose inferred, filed as 0.5).
[8] abbreviates: at 50.0 µM (retest, dose inferred, filed as 5.0).

Each structure is given as a SMILES string. This is part of a sample that, as a whole, favours compounds with a hit. Of some 79,000 tested, about 15% had one in any assay. Unmarked numbers belong to inactive results. Activity calls are given as the source filed them. Rule as the data show it: active = growth inhibition above about 70%; inactive = the rest.

With `Cc1occc1C(=S)Nc1ccc(Cl)c(C(=O)OC(C)C2CC2)c1` (stereo not given), the growth inhibition is 9% in assay [1] (setting [7]); 59% in assay [1] (setting [8]); 58.1% in assay [1] (at 50.0 µM); 16% in assay [2] (setting [7]); 48% in assay [2] (setting [8]); 39.9% in assay [2] (at 50.0 µM). Further, the growth inhibition in assay [3] (setting [7]) is -1%; in assay [3] (setting [8]), 46%; in assay [3] (at 50.0 µM), 78.8% (active); in assay [4] (setting [7]), -5%; in assay [4] (setting [8]) it was 51%; in assay [4] (at 50.0 µM) it was 81.5% (active). The growth inhibition in assay [5] (setting [7]) was 6%; in assay [5] (setting [8]), 56%; in assay [5] (at 50.0 µM), 77.1% (active); in assay [6] (setting [7]), 12%; in assay [6] (setting [8]), 76% (active); in assay [6] (at 50.0 µM) it was 63.5%.

For the molecule `CC(=O)OCc1ccc(O)c2ncccc12`, the growth inhibition in assay [1] (setting [7]) was -127%; in assay [1] (setting [8]), 74% (active); in assay [1] (at 50.0 µM) it was 95.7% (active); in assay [2] (setting [7]), -49%; in assay [2] (setting [8]), 83% (active); in assay [2] (at 50.0 µM), 94% (active). In addition, the growth inhibition is -51% in assay [3] (setting [7]); 45% in assay [3] (setting [8]); 54.2% in assay [3] (at 50.0 µM); -44% in assay [4] (setting [7]); 75% (active) in assay [4] (setting [8]); 41% in assay [4] (at 50.0 µM). Also, the growth inhibition is -56% in assay [5] (setting [7]); 74% (active) in assay [5] (setting [8]); 67.1% in assay [5] (at 50.0 µM); -103% in assay [6] (setting [7]); 54% in assay [6] (setting [8]); 55% in assay [6] (at 50.0 µM).

Turning to `CCNCCNc1cc(O)c2c(c1O)C(=O)c1ccccc1C2=O`, the growth inhibition in assay [1] (setting [7]) is 73% (active); in assay [1] (setting [8]), 98% (active); in assay [1] (at 50.0 µM) it was 87.2% (active); in assay [2] (setting [7]) it was 92% (active); in assay [2] (setting [8]) it was 98% (active); in assay [2] (at 50.0 µM), 84.9% (active). Besides, the growth inhibition was 78% (active) in assay [3] (setting [7]); 98% (active) in assay [3] (setting [8]); 83.5% (active) in assay [3] (at 50.0 µM); 30% in assay [4] (setting [7]); 83% (active) in assay [4] (setting [8]); 67.8% in assay [4] (at 50.0 µM). Besides, the growth inhibition in assay [5] (setting [7]) was 96% (active); in assay [5] (setting [8]), 98% (active); in assay [5] (at 50.0 µM) it was 78.5% (active); in assay [6] (setting [7]) it was 91% (active); in assay [6] (setting [8]) it was 98% (active); in assay [6] (at 50.0 µM), 91.7% (active).

For `CCCCCCCCC(=O)NCCN(CCN)C(=O)CCCCCCCC`, the growth inhibition was -82% in assay [1] (setting [7]); 97% (active) in assay [1] (setting [8]); 90.2% (active) in assay [1] (at 50.0 µM); -43% in assay [2] (setting [7]); 98% (active) in assay [2] (setting [8]); 93.1% (active) in assay [2] (at 50.0 µM). Also, the growth inhibition was -33% in assay [3] (setting [7]); 97% (active) in assay [3] (setting [8]); 91.7% (active) in assay [3] (at 50.0 µM); -24% in assay [4] (setting [7]); 98% (active) in assay [4] (setting [8]); 89.9% (active) in assay [4] (at 50.0 µM). The growth inhibition in assay [5] (setting [7]) was -47%; in assay [5] (setting [8]), 97% (active); in assay [5] (at 50.0 µM), 90.1% (active); in assay [6] (setting [7]), -68%; in assay [6] (setting [8]), 97% (active); in assay [6] (at 50.0 µM), 90% (active).

With `NC(=O)NC(CC(=O)O)C(=O)O` (stereo not given), the growth inhibition in assay [1] (setting [7]) was -6%; in assay [1] (setting [8]) it was 12%; in assay [1] (at 50.0 µM), -19.9%; in assay [2] (setting [7]), -7%; in assay [2] (setting [8]), -4%; in assay [2] (at 50.0 µM), -4.35%. For the same molecule, the growth inhibition in assay [3] (setting [7]) is -8%; in assay [3] (setting [8]) it was -5%; in assay [3] (at 50.0 µM) it was -6%; in assay [4] (setting [7]), -3%; in assay [4] (setting [8]), -4%; in assay [4] (at 50.0 µM), 65.8%. The growth inhibition in assay [5] (setting [7]) was 3%; in assay [5] (setting [8]) it was -6%; in assay [5] (at 50.0 µM), -29.8%; in assay [6] (setting [7]) it was -8%; in assay [6] (setting [8]), 4%; in assay [6] (at 50.0 µM), -1.7%.

For `CCN(CC)CCOc1ccc(/C=C(\C#N)c2ccc(OC)cc2)cc1`, the growth inhibition is 24% in assay [1] (setting [7]); 83% (active) in assay [1] (setting [8]); 74.5% (active) in assay [1] (at 50.0 µM); 17% in assay [2] (setting [7]); 96% (active) in assay [2] (setting [8]); 62.5% in assay [2] (at 50.0 µM). Also, the growth inhibition in assay [3] (setting [7]) was 40%; in assay [3] (setting [8]), 97% (active); in assay [3] (at 50.0 µM), 85.9% (active); in assay [4] (setting [7]), 34%; in assay [4] (setting [8]) it was 90% (active); in assay [4] (at 50.0 µM), 82.8% (active). In addition, the growth inhibition in assay [5] (setting [7]) is 44%; in assay [5] (setting [8]) it was 95% (active); in assay [5] (at 50.0 µM), 68.5%; in assay [6] (setting [7]), 24%; in assay [6] (setting [8]), 84% (active); in assay [6] (at 50.0 µM), 75.8% (active).

Take `CC(C)c1ccc(S(=O)(=O)c2ccc([N+](=O)[O-])cc2[N+](=O)[O-])cc1`: the growth inhibition is 98% (active) in assay [1] (setting [7]); 91% (active) in assay [1] (setting [8]); 93.8% (active) in assay [1] (at 50.0 µM); 100% (active) in assay [2] (setting [7]); 97% (active) in assay [2] (setting [8]); 96.5% (active) in assay [2] (at 50.0 µM). Moreover, the growth inhibition in assay [3] (setting [7]) is 100% (active); in assay [3] (setting [8]), 97% (active); in assay [3] (at 50.0 µM), 96.8% (active); in assay [4] (setting [7]), 76% (active); in assay [4] (setting [8]), 94% (active); in assay [4] (at 50.0 µM), 94.5% (active). For the same molecule, the growth inhibition in assay [5] (setting [7]) was 95% (active); in assay [5] (setting [8]), 96% (active); in assay [5] (at 50.0 µM), 96.2% (active); in assay [6] (setting [7]) it was 99% (active); in assay [6] (setting [8]), 95% (active); in assay [6] (at 50.0 µM), 96.2% (active).

As to `S=C(N/N=C/c1ccccn1)N1CCCCCC1`, the growth inhibition in assay [1] (setting [7]) is 99% (active); in assay [1] (setting [8]), 100% (active); in assay [1] (at 50.0 µM) it was 88.8% (active); in assay [2] (setting [7]), 98% (active); in assay [2] (setting [8]) it was 100% (active); in assay [2] (at 50.0 µM), 92.8% (active). For the same molecule, the growth inhibition in assay [3] (setting [7]) is 98% (active); in assay [3] (setting [8]) it was 99% (active); in assay [3] (at 50.0 µM) it was 91.6% (active); in assay [4] (setting [7]) it was 97% (active); in assay [4] (setting [8]), 100% (active); in assay [4] (at 50.0 µM) it was 92.8% (active). Moreover, the growth inhibition was 99% (active) in assay [5] (setting [7]); 100% (active) in assay [5] (setting [8]); 92.2% (active) in assay [5] (at 50.0 µM); 99% (active) in assay [6] (setting [7]); 99% (active) in assay [6] (setting [8]); 88.8% (active) in assay [6] (at 50.0 µM).

Turning to `COc1cccc(CC2N(S(=O)(=O)c3ccc(C)cc3)CCC23C(=O)Nc2ccccc23)c1OC` (stereo not given), the growth inhibition in assay [1] (setting [7]) is 10%; in assay [1] (setting [8]), 94% (active); in assay [1] (at 50.0 µM) it was 91.8% (active); in assay [2] (setting [7]) it was 2%; in assay [2] (setting [8]), 96% (active); in assay [2] (at 50.0 µM), 69.4%. The growth inhibition is 10% in assay [3] (setting [7]); 96% (active) in assay [3] (setting [8]); 82.2% (active) in assay [3] (at 50.0 µM); -3% in assay [4] (setting [7]); 93% (active) in assay [4] (setting [8]); 39% in assay [4] (at 50.0 µM). In addition, the growth inhibition in assay [5] (setting [7]) was -3%; in assay [5] (setting [8]) it was 96% (active); in assay [5] (at 50.0 µM), 80.7% (active); in assay [6] (setting [7]), 3%; in assay [6] (setting [8]), 96% (active); in assay [6] (at 50.0 µM), 92.2% (active).

On to `CCCCCCCCCCCCCCCCNc1ccn(C2CC(OP(=O)(O)OCC3OC(n4cc(CC)c(=O)[nH]c4=O)CC3O)C(CO)O2)c(=O)n1` (stereo not given), for which the growth inhibition is 73% (active) in assay [1] (setting [7]); 97% (active) in assay [1] (setting [8]); 41.8% in assay [1] (at 50.0 µM); 26% in assay [2] (setting [7]); 97% (active) in assay [2] (setting [8]); 12.8% in assay [2] (at 50.0 µM). Besides, the growth inhibition is 94% (active) in assay [3] (setting [7]); 97% (active) in assay [3] (setting [8]); 58% in assay [3] (at 50.0 µM); 7% in assay [4] (setting [7]); 64% in assay [4] (setting [8]); 39.5% in assay [4] (at 50.0 µM). Also, the growth inhibition in assay [5] (setting [7]) is -19%; in assay [5] (setting [8]), 92% (active); in assay [5] (at 50.0 µM), 11.8%; in assay [6] (setting [7]) it was 59%; in assay [6] (setting [8]), 87% (active); in assay [6] (at 50.0 µM) it was 16.3%.

The record behind these values is PubChem BioAssay (NCI).
